Reference: PubChem BioAssay AID488969 (Vanderbilt High Throughput Screening Facility, 2010)
Whole data set: some 110,000 compounds, median “z-score” near -0.1, cut for the highest 2% near 2. Shown is part of a subset that was picked to be rich in the highest values. Calls of active or inactive are those of the source.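 How the source made its calls: active means z-score in the third read window above 3 or below -3; inactive means the rest.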

Target: Metabotropic glutamate receptor 8 (Rattus norvegicus) (UniProt P70579)
Sequence (P70579 whole entry, looked up): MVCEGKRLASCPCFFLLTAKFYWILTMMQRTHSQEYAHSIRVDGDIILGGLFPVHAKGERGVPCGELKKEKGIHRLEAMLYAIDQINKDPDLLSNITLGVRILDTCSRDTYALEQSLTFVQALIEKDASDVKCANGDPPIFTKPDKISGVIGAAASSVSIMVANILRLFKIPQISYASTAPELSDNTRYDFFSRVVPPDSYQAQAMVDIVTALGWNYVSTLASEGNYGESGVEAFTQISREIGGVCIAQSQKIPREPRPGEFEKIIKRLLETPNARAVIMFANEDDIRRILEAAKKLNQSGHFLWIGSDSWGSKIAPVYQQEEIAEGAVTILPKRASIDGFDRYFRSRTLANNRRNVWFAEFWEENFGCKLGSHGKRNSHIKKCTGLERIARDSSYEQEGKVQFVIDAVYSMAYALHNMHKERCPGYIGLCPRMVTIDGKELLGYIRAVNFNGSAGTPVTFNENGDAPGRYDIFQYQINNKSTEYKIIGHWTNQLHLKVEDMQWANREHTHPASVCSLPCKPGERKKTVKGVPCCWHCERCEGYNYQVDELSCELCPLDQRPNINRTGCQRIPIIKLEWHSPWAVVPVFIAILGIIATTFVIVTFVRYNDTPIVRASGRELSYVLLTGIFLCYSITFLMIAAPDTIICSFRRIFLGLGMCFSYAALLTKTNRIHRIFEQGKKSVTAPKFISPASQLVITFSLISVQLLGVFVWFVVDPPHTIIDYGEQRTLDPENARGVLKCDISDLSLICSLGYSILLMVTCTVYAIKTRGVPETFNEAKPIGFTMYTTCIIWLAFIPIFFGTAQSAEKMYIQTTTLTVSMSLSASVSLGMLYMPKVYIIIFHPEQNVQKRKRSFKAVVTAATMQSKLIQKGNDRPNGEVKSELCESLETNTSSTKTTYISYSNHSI
Experiment: mGluR8 Gi/Go-coupled signaling modulation – cell-based, rat, thallium flux, HTS, primary screen (AID 488969)
Settings: HEK293 rat mGluR8, GIRK (G protein-gated inwardly rectifying potassium channel) thallium flux, FluoZin2; at 10 µM; stronger effect = higher value; submaximal glutamate (EC20) added with thallium

| Structure (SMILES) | z-score |
| --- | --- |
| CC(C)Cn1cc(C(=O)NC2CCN(Cc3ccccc3)CC2)c2c3ccccc3n(C)c2c1=O | -0.13 |
| O=C(NC(=S)NNC(=O)c1cccs1)c1ccc(Br)o1 | 4.37 (active) |
| CC12CCC(C(=O)N3CCc4ccccc43)(CC1=O)C2(C)C (stereo not given) | 0.155 |
| COCCn1c(CN2CCN(c3ccc(OC)cc3)CC2)nc2c1c(=O)n(C)c(=O)n2C | -0.219 |
| COc1cccc(C2=NOC(C(=O)Nc3cccc(C(C)=O)c3)C2)c1OC (stereo not given) | 0.301 |
| CC(NC(=O)c1ccccc1NC(=O)CSc1nnnn1C)c1ccccc1 (stereo not given) | 2.05 |
| COC(=O)c1ccc(OC(=O)c2ccccc2F)cc1 | 0.198 |
| O=C(Nc1nnc(-c2cccs2)o1)c1cccc(C(F)(F)F)c1 | 14.1 (active) |
| CC(=O)c1c(C)[nH]c(C(=O)COC(=O)CNS(=O)(=O)c2ccccc2)c1C | -0.187 |
| C/C(=N\NC(=O)c1ccco1)c1cc2ccccc2o1 | 0.664 |
| COC(=O)c1ccc(NC(=O)CNCc2ccncc2)cc1 | -0.143 |
| COc1cccc(-c2cc(C(=O)Nc3cnn(Cc4ccccc4C)c3)no2)c1 | 0.0739 |
| CCn1c(COc2ccccc2C)nc2ccccc21 | -1.56 |
| CC1(C)CC(=O)N(CC(=O)NCc2ccccc2)c2ccccc2S1(=O)=O | -0.409 |
| CSc1nc(N2CCOCC2)c2c(c1C#N)CC(C)(C)OC2 | 2.16 |
| Cn1nnc2cc(C(=O)NCc3ccco3)ccc21 | 0.326 |
| COc1cc(OC)cc(C(=O)NC(=S)NCCc2ccccc2)c1 | 2.08 |
| O=c1c(O)c(-c2cccs2)oc2ccc(Cl)cc12 | 14.1 (active) |
| CCS(=O)(=O)NC(C)C(c1cccs1)N1CCN(c2ccc(F)cc2)CC1 (stereo not given) | 0.062 |
| CN(C)S(=O)(=O)N1CCN(S(=O)(=O)c2ccccc2)CC1 | -0.177 |
| Cc1ccc(C(=O)NC(=S)NCC(=O)c2ccccc2)cc1 | -0.021 |
| O=C(Nc1ccc(Cl)cc1)NC1CCCCC1 | 0.269 |
| O=C(c1ccc2c(=O)n(Cc3ccco3)c(=S)[nH]c2c1)N1CCN(Cc2ccccc2)CC1 | 0.611 |

| Structure (SMILES) | z-score |
| --- | --- |
| CN(C)CCN1C(=O)c2oc3ccc(F)cc3c(=O)c2C1c1ccncc1 (stereo not given) | -0.265 |
| CCOc1c2ccc(C(=O)NCc3cc(C(F)(F)F)cc(C(F)(F)F)c3)cc2nn1C | 0.112 |
| O=C(C1CCCN(Cc2cccs2)C1)N1CCCCCC1 (stereo not given) | 3.36 (active) |
| COc1ccccc1OCCCCCc1c(C)n[nH]c1C | -0.151 |
| CCOC(=O)C1=C(C)NC(=O)C(C(N)=O)C12CCCC2 (stereo not given) | -0.24 |
| CC(c1ccc(Cl)cc1)n1c(-c2ccc3ccccc3n2)n[nH]c1=S (stereo not given) | 7.23 (active) |
| CCc1ccc(-c2nc(CN3CCC(C(=O)NCCN(CC)c4ccccc4)CC3)c(C)o2)cc1 | 1.17 |
| CC(C)CCNC(=S)Nc1ccc(F)cc1 | 0.97 |
| O=C(CCS(=O)(=O)c1ccc(Br)cc1)Nc1cc(F)ccc1F | -0.0256 |
| Cc1ccc(F)c(NC(=O)C2CCCCC2C(=O)O)c1 (stereo not given) | 1.59 |
| Cc1ccc(-c2cn(-c3ccccc3)c(SCC(=O)NC3CCS(=O)(=O)C3)n2)cc1C (stereo not given) | 3.44 (active) |
| O=C1NC(=S)/C(=C\c2ccc(-c3ccccc3Cl)o2)S1 | 3.83 (active) |
| Cc1[nH]c2ccccc2c1C(=O)COC(=O)C1CC(=O)N(Cc2ccccc2)C1 (stereo not given) | -0.363 |
| O=C(CSc1nnc(NC2CCCCC2)s1)NN1C(=O)NC2(CCCCC2)C1=O | 0.151 |
| Cc1cccc(CSc2ncnc3c2cnn3Cc2ccccc2)c1 | -0.46 |
| O=C(CSc1nnc(-c2ccco2)n1-c1ccccc1)N1CCc2ccccc21 | 0.00192 |
| COc1ccccc1N1CCN(CCCC(=O)c2ccc(F)cc2)CC1 | -0.123 |
| S=C(Nc1ccc(OCc2ccccc2)cc1)Nc1cccc(Cl)c1Cl | 0.844 |
| O=C(NNS(=O)(=O)c1cccc(Cl)c1Cl)c1cccc(S(=O)(=O)N2CCOCC2)c1 | -0.174 |
| Cc1c(N(C)C)nc2ccccc2c1N | 2.03 |
| CC(=O)O/N=C(/C)c1ncc(C(F)(F)F)cc1N1CCOCC1 | -0.337 |
| COCCCn1c(C)nnc1SCC(=O)NCc1ccco1 | -0.305 |
| O=C(/N=C1/c2ccccc2CN1c1ccccc1)Nc1ccccc1 | -0.236 |

| Structure (SMILES) | z-score |
| --- | --- |
| Cc1nn2c(NCCCN(C)C)c3c(nc2c1-c1ccccc1)CCC3 | 3.36 (active) |
| N#CCCn1cc(/C=N/O)c(-c2ccccc2)n1 | 0.0606 |
| CC1(C)CC(=O)C2=C(C1)Oc1ncn(CCO)c(=N)c1C2c1ccccc1 (stereo not given) | 0.471 |
| CC(=O)N1CCC(N(CCN2CCOCC2)C(=S)Nc2cc(C)ccc2C)CC1 | -0.0971 |
| CC(=O)c1cccc(NC(=O)C2CCCN2S(=O)(=O)c2cccc3cccnc23)c1 (stereo not given) | 4.14 (active) |
| Cc1cc(Cl)ccc1OCc1n[nH]c(=S)n1C1CCCCC1 | 7.67 (active) |
| Nc1nnc(SCC(=O)c2ccco2)s1 | -0.0604 |
| O=C1C(=O)N(CCO)C(c2ccccc2)/C1=C(\O)c1ccccc1 (stereo not given) | -0.284 |
| COc1ccc(NS(=O)(=O)c2c(C)n(C)c(=O)n(C)c2=O)cc1OC | -0.0428 |
| CCc1cc2c(=O)[nH]c(Cc3ccccc3)nc2s1 | -0.371 |
| CCOc1cc(C(=S)N2CCC(O)CC2)ccc1OS(=O)(=O)c1ccc(Br)cc1 | 0.875 |
| COc1cc(CNc2ccccc2SC)ccc1O | 1.58 |
| O=C(NC(=S)Nc1ccccc1N1CCOCC1)c1ccc(-c2cccc(Cl)c2)o1 | 0.758 |
| O=C(CCc1ccccc1)Nc1nnc(-c2ccc3c(c2)CCCC3)o1 | -0.145 |
| Brc1ccc(-c2nc(-c3cccnc3)no2)o1 | -0.481 |
| COC(=O)c1ccccc1NC(=S)NC(NC(=O)c1ccccc1[N+](=O)[O-])C(Cl)(Cl)Cl (stereo not given) | 2.67 |
| O=C(Nc1ncc(C(F)(F)F)cc1Cl)C1COc2ccccc2O1 (stereo not given) | -0.304 |
| CCn1c(SCC(=O)N2CCC(C(N)=O)(N3CCCCC3)CC2)nnc1-c1ccccc1 | 2.65 |
| CCOc1cc(C(=S)N2CCOCC2)ccc1OS(=O)(=O)c1ccccc1 | -0.19 |
| COc1ccc(CN(C(=O)c2ccco2)c2ccc(Br)cc2)cc1OC | -0.544 |
| Cc1noc(C)c1S(=O)(=O)N1CCC(Cc2ccccc2)CC1 | 2.68 |
| Cc1cccc(NC(=O)c2cc(Cl)nc3ccccc23)c1 | -0.228 |
| Cn1cccc1CNC1CCCC1 | -1.43 |

| Structure (SMILES) | z-score |
| --- | --- |
| Cc1nn(Cc2ccc(Cl)cc2Cl)c(Cl)c1/C=N/NC(=O)CNc1cccc(C(F)(F)F)c1 | -0.087 |
| Cc1ccc(C(=O)Nc2nc(-c3ccccc3)c(-c3ccccc3)o2)cc1 | 3.53 (active) |
| COc1ccc(-c2nc(-c3cccc(C)c3)[nH]c(=O)c2C#N)cc1 | -0.296 |
| CSc1cccc(NC(=O)CN(c2ccc(C)cc2C)S(C)(=O)=O)c1 | 3.01 (active) |
| O=C(C[n+]1ccc2ccccc2c1)Nc1cc(C(F)(F)F)ccc1Cl | -0.746 |
| CS(=O)(=O)Nc1ccc(-c2n[nH]c(=S)n2-c2ccccc2)cc1 | 0.118 |
| Cc1cc(C)nc(/N=C(\N)Nc2cccc([N+](=O)[O-])c2)n1 | -1.04 |
| Cc1ccc(-c2cc(C(=O)NCc3cnn(C)c3C)c3cc(Br)ccc3n2)cc1 | -0.453 |
| CCCCc1nc(N2CCOCC2)c(C#N)c2c1COC(C)(C)C2 | -0.434 |
| Cc1cc(NCCN2CCOCC2)n2nc(C)c(-c3ccc(Cl)cc3)c2n1 | -0.362 |
| Nc1nc(CN2CCCCCC2)nc(Nc2ccccc2)n1 | 0.00781 |
| O=C(O)C1C2C=CC(O2)C1C(=O)Nc1ccc(S(=O)(=O)N2CCc3ccccc32)cc1 (stereo not given) | -0.0204 |
| O=C(Nc1ccc2nc3ccccc3nc2c1)c1ccccc1 | -0.114 |
| CCNC(=O)CSc1nc2cc([N+](=O)[O-])ccc2n1-c1cccc(C(F)(F)F)c1 | -0.0324 |
| NCCCCCc1nnc(SCc2ccc(Cl)c(Cl)c2)o1 | 0.93 |
| Cc1ccc(C(=O)NC(=S)Nc2ccc(Oc3ccc(Cl)cc3)cc2)cc1 | 0.157 |
| CC1=CC(=Nc2c(C)n(C)n(-c3ccccc3)c2=O)C=C(C)C1=O | 0.433 |
| Cc1ccc(SCCNC(=O)c2ccccc2C)cc1 | -0.0405 |
| COc1cc(NC(=O)c2ccc3c(c2)OCO3)c2ncccc2c1 | -0.168 |
| CCOc1ccc(C2=NNC(c3cccs3)=Nc3ccc(OCC)cc32)cc1 | -0.166 |
| CCOC(=O)C(=O)Nc1ccc2c(c1)OCO2 | 0.0617 |
| O=C(NCc1ccccc1F)c1cccs1 | -0.158 |
| O=C(NC(=S)Nc1ccc(N2CCCCC2)c(Cl)c1)c1ccc2c(c1)OCCO2 | 0.126 |

| Structure (SMILES) | z-score |
| --- | --- |
| CCc1nc2ccccc2n1Cc1ccccc1OC | -0.822 |
| CCOC(=O)c1ccc(NC(=S)N2CCN(Cc3ccccc3)CC2)cc1 | -0.2 |
| NS(=O)(=O)c1ccc(NC(=S)N2CCN(S(=O)(=O)c3ccc(F)cc3)CC2)cc1 | 0.195 |
| CC(C)COC(=O)c1cccc2c1-c1ccccc1/C2=N\O | -0.108 |
| CCCCCC(=O)NC(=S)Nc1ccc(N2CCCCC2)c(Cl)c1 | -0.183 |
| CCOC(=O)Cc1csc(NC(=O)C2C3C=CC(C3)C2C(=O)O)n1 (stereo not given) | -0.0933 |
| CCC1(C)C(Nc2c(C)cccc2C)=NC(=S)N1c1ccc(NC(C)=O)cc1 (stereo not given) | -0.38 |
| O=C(CN1CCN(c2ccccc2)CC1)Nc1ccc(-n2cnnn2)cc1 | 0.659 |
| O=C(COc1ccc(Br)cc1CO)Nc1ccccc1F | -0.0395 |
| CC(C)Cn1c(N)c(C(=O)CSc2ccccc2)c(=O)n(C)c1=O | -0.216 |
| Cc1ccccc1NC(=O)CSc1nc(COc2ccccc2)nc2ccccc12 | 0.264 |
| COc1ccc(-c2nnc(NC(=O)c3ccc(S(=O)(=O)N4CCCc5ccccc54)cc3)o2)cc1 | 2.07 |
| Cc1cc(C)n(C(=O)CNC(=O)C(c2ccccc2)c2ccccc2)n1 | -0.473 |
| CCOc1ccc(-c2noc(COC)n2)cc1OC | -0.328 |
| Cc1ccc(NC(=S)N/N=C/c2ccc(OCCC(C)C)cc2)c(C)c1 | 0.599 |
| O=C(COc1ccccc1O)Nc1ccc(Cl)cc1 | -0.0165 |
| CCCCc1c(O)nc(SCC(=O)N2CCOCC2)[nH]c1=O | 0.0929 |
| Cc1nc(=O)c(-c2ccccc2)c(C)n1-c1ccc(O)cc1 | -1.56 |
| O=c1[nH]c2ccccc2n1CCC1CCCCC1 | 5.05 (active) |
| O=C(CCCOc1ccc(Cl)cc1Cl)N/N=C\C1CCCCC1 | -0.118 |
| Cc1c(NC(=O)CSc2ccccc2C(=O)Nc2cccnc2)c(=O)n(-c2ccccc2)n1C | 2.06 |
| CCN(CC)C(=O)c1cc2cc(Br)ccc2oc1=O | 0.312 |
| O=C1CCc2cc(S(=O)(=O)NC(C(=O)NCc3cccnc3)c3ccccc3)ccc2N1 (stereo not given) | -0.174 |
